From PubChem BioAssay
MITF TRPM1 HTS – activators of MITF-driven TRPM1 promoter reporter, primary screen, cell-based, SK-MEL-5, luciferase, single point; SK-MEL-5 TRPM1-promoter luciferase, 24 h; % of positive control, neutral wells = 0; activation, % at 12.5 µM; hit rate 0.75% among 300,000;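 active = mean activation of at least 80% with every replicate also reaching 80%; inconclusive = mean reaches 80% but some replicate falls short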;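 note: 0% = neutral control wells and 100% = parthenolide positive control wells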
HIV Env fusion – inhibitors of HIV-1 Env-driven cell-cell fusion, primary screen, HeLa-JRFL effector, CEM21 target cells, luciferase; inhibition, % at 12.3 µM; hit rate 1.1% among 360,000;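 active = mean replicate inhibition score of at least 50 and every replicate individually at or above 50; inconclusive = only one of the two criteria met; inactive = mean below 50 and not all replicates reaching 50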;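 note: 0% = plate neutral controls and 100% = maraviroc near 300 nM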
GSIS activator – GLuc luminescence reporter in INS-1E cells, primary screen for activators of glucose-dependent secretion of insulin. INS-1E GLuc reporter insulin secretion, 2-3 h. activation, % at 16.6 µM. hit rate 0.61% among 370,000. AID 743287, 2014;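 active = lowest replicate activation of at least 40%, so every replicate reaches that level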;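 note: 0% = median of neutral control wells and 100% = median of IBMX positive control wells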
Wnt act – Wnt/beta-catenin pathway activators, primary screen, cell-based, plate reader, single point. hit rate 1.2% among 300,000. activation, % at 9.35 µM. AID 743398, 2014. Wnt/beta-catenin reporter cell assay, activator; in the data active = activation above about 30%, passing the limit was not always enough; inconclusive = no clear call, values can overlap the other calls;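 note: 0% = neutral control wells and 100% = positive control wells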
F508del corr – F508del CFTR correction, initial screen, CFBE line, single point; CFBE cells, YFP halide quenching; stimulated with forskolin plus potentiator P3; % fluorescence drop versus neutral controls; activity (quench increase), % at 7.58 µM; hit rate 0.36% among 350,000;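 active = mean added fluorescence quench of at least 8% versus neutral control, with both replicates also reaching 8%; inconclusive = only one of the mean or replicate conditions met; inactive = mean below 8% and not both replicates reaching 8%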;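 note: cells transiently co-express mutant CFTR-F508del with the halide-sensitive YFP; corrector assay measuring rescue of mutant channel to the surface after 24 h compound exposure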
Starred values were filed as active, the others as inactive; ? = inconclusive; . = no result shown; [ ] = remark or other dose. An excerpt weighted towards active compounds, which were near 2.7% of everything screened.

SMILES	MITF TRPM1 HTS	HIV Env fusion	GSIS activator	Wnt act	F508del corr
Cc1cccc(C)c1N1CCN(C(=O)Nc2ccc3c(c2)OCCO3)CC1	.	8	.	45*	.
COC(=O)C1=C(C)N(Cc2cccc(C(F)(F)F)c2)C(=NCC2CC2)NC1c1cccc(Cl)c1 (stereo unspecified)	.	3	.	-25	1
O=C(NCc1cccs1)C(Cc1ccccc1)NS(=O)(=O)c1cccs1 (stereo unspecified)	.	55*	.	.	.
COc1c(O[C@@H]2O[C@H](CO)[C@@H](O)[C@H](O)[C@H]2O)cc2c(c1OC)-c1ccc(SC)c(=O)cc1C(NC(C)=O)CC2 (stereo partly specified)	8	-16	-6	1	14*
CN1C(=O)c2cc(NC(=O)c3cc(F)cc(F)c3)ccc2OC[C@H]2O[C@H](CC(=O)O)CC[C@H]21	.	7[16.7 µM]	3	.	-2
CCS(=O)(=O)N1Cc2ccccc2CC1C(=O)Nc1ccc(F)cc1 (stereo unspecified)	26	-5	9	-2	0
Cc1cccc(C)c1NC(=O)c1nc(S(=O)(=O)Cc2ccccc2)ncc1Cl	-87	-86	8	-13	4
CCNC(=O)C[C@H]1CC[C@@H]2[C@H](COc3ccc(NC(=O)Nc4cccc(F)c4)cc3C(=O)N2C)O1	.	22[16.7 µM]	-5	.	-1
COc1ccc(/C=N/NC(=O)Cn2cnc3ccccc3c2=O)cc1OC	-10	31	56*	4	.
CC(C)(COC(=O)C(c1ccccc1)c1ccccc1)CN1CCOCC1	-4	80*	11	-25	4
CCS(=O)(=O)N1CC(=O)N2[C@H](CO)[C@@H](c3ccc(C#CCC(C)C)cc3)[C@H]2C1	.	.	4	.	5
CC1(C)Cc2c(c(-c3ccco3)nc3sc4c(NCCO)ncnc4c23)CO1	12	15	88*	-7	-1
Cc1ccc(NC(=O)COC(=O)c2c(C)nn(-c3ccccc3)c2C)cc1	2	6	-50	-1	0
O=C(c1ccc(F)cc1)N1CC(=O)N2[C@H](CO)[C@H](c3ccc(C#CC4CCCC4)cc3)[C@H]2C1	.	.	-7	.	1
COc1ccc(/C=N/Nc2ccc(C(=O)O)cc2)cc1Br	-44	44	10	-6	-3
Cc1ccc2cc(NC(=O)CC(CC(=O)O)c3ccccc3)ccc2n1 (stereo unspecified)	0	-6	-5	0	-2
Nc1nonc1-n1nnc(C(=O)N/N=C/c2ccc(OCc3ccccc3F)cc2)c1CN1CCCCC1	84*	7	-5	5	2
CCC(C)c1ccc(NC(=O)Nc2cccnc2)cc1 (stereo unspecified)	111*	-159	.	20	-2
Cc1ccc(C)c(C(=O)Nc2nc3ccccc3[nH]2)c1	31	-8	45*	-4	0
COc1ccc2sc(N(CCCN(C)C)C(=O)c3ccc(S(=O)(=O)N4CCc5ccccc5C4)cc3)nc2c1	-85	102*	-8	5	-10
COc1cccc(/C=N/NC(=O)c2ccoc2C)c1	.	-17	-4	40*	-1
COc1cccc(NC(=O)NCc2ccccn2)c1	3	-12	12	37*	0
CCOc1cccc(C(=O)N(Cc2ccco2)C2CCS(=O)(=O)C2)c1 (stereo unspecified)	-2	.	.	.	.
C[C@@H]1CCCCO[C@H](CN(C)S(=O)(=O)c2ccc(F)cc2)[C@H](C)CN([C@H](C)CO)C(=O)c2cc(NC(=O)NC3CCCCC3)ccc2O1	.	12[16.7 µM]	-31	.	-5
COc1ccc(NC(=O)CSc2ccccn2)c([N+](=O)[O-])c1	.	-22	-2	39*	-2
SMILES	MITF TRPM1 HTS	HIV Env fusion	GSIS activator	Wnt act	F508del corr
O=C(NC1CCCCCC1)c1ccc2c(=O)n3c(nc2c1)CCCCC3	92*	.	4	.	.
CCNC(=O)C[C@H]1CC[C@@H]2[C@H](COc3ccc(NC(=O)Nc4ccc(F)cc4)cc3C(=O)N2C)O1	.	14[16.7 µM]	9	.	0
O=C(NC1CCCC1)[C@H]1[C@H](CO)[C@H]2Cn3c(ccc(-c4ccccc4)c3=O)[C@@H]1N2CC1CC1	.	.	10	.	-1
C/C=C/c1ccc2c(c1)O[C@H](CN(C)C(=O)Cc1cccnc1)[C@H](C)CN([C@@H](C)CO)S2(=O)=O	.	10[16.7 µM]	6	.	0
Cc1cccc(COc2ccc(/C=N/NC(=O)c3nnn(-c4nonc4N)c3CN3CCCCC3)cc2)c1	19	-13	9	4	-2
Cc1ccnc2ccc(-c3nc4ccccc4o3)cc12	8	-143	.	67*	.
C[n+]1c(-c2ccccc2)cc2c(=Cc3ccccc3)c3ccccc3n21	-98	46	33	-6	4
C[C@@H]1CN([C@H](C)CO)C(=O)c2cc(-c3ccccc3)cnc2O[C@@H]1CN(C)Cc1cccnc1	.	-10[16.7 µM]	9	.	0
Nc1ccc(C(=O)OCCc2ccccc2)cc1	101*	-195	2	60*	-1
COc1ccc(-c2ccc(SCC(=O)NCC3CCCO3)nn2)cc1OC (stereo unspecified)	-9	15	75*	1	-1
CCN(C[C@H]1N[C@@](CC)(C(=O)OC)[C@H]2C(=O)N(Cc3ccccc3)C(=O)[C@@H]12)S(=O)(=O)c1ccc(C)cc1	-8	81*	-7	-2	-2
CO[C@H]1CN(C)C(=O)c2cc(NC(C)=O)ccc2OC[C@H](C)N(CCc2ccccc2)C[C@@H]1C	.	.	2	.	2
COc1ccc2c(CC(=O)N3CCc4ccccc43)coc2c1	111*	.	.	.	.
C[C@@H]1CCCCO[C@@H](CN(C)Cc2ccc3c(c2)OCO3)[C@@H](C)CN([C@@H](C)CO)C(=O)c2cc(NS(=O)(=O)c3ccc(F)cc3)ccc2O1	.	-34[16.7 µM]	-19	.	2
CCCNC(=O)Nc1ccc2c(c1)C(=O)N(C)[C@H]1CC[C@H](CC(=O)NC3CCC3)O[C@@H]1CO2	.	-2[16.7 µM]	-5	.	-2
N#C/C(=C\c1cn(Cc2ccccc2F)c2ccccc12)C(=O)NCc1ccco1	-2	20	56*	.	.
COc1ccc(-c2ccc3c(n2)CCCN3Cc2ccccc2C(F)(F)F)cc1	.	-51	.	38*	-1
COc1ccccc1NC(=O)c1cc2cc(Br)ccc2cc1O	2	57*	3	-1	-2
CCC(=O)C(C#N)(c1ccc(OC)c(OC)c1)C(C)C (stereo unspecified)	-3	1	82*	-3	1
CCS(=O)(=O)N1Cc2ccccc2CC1C(=O)Nc1nc(C)cs1 (stereo unspecified)	20	-37	-3	5	1
COc1ccc(CN(C(=O)Cc2c[nH]c3ccccc23)C(C(=O)NC2CCCCC2)c2ccc(C)o2)cc1 (stereo unspecified)	-6	109*	.	-7	.
Cc1cc(=O)oc2cc(OCC(=O)Nc3nccs3)ccc12	53	-56	2	38*	-4
O=C(NCc1ccccc1)C(=O)Nc1nccs1	21	-3	26	1	-1
COc1ccc(C[C@H]2CCn3cc(nn3)COC[C@@H](Cc3ccccc3)NC2=O)cc1	.	.	10	.	.
Cc1noc(C)c1NC(=O)Nc1ccc2c(c1)C(=O)N([C@H](C)CO)C[C@H](C)[C@@H](CN(C)C)O2	.	.	12	.	-2
O=C(C1CCC1)N1CC2(C1)[C@H](c1ccccc1)[C@@H](CO)N2Cc1ccc(Cl)cc1	.	.	-13	.	-1
O=C1/C(=C/c2cccs2)SC(=S)N1c1ccccc1	27	8	.	4	.
C[C@@H]1O[C@@H](OC[C@H]2O[C@@H](Oc3c(-c4ccc(O)c(O)c4)oc4cc(O)cc(O)c4c3=O)[C@H](O)[C@@H](O)[C@@H]2O)[C@H](O)[C@H](O)[C@H]1O	-10	-18	12	1	4
